Measurements published in PubChem BioAssay (NCATS).
Results filed as inconclusive are left out. Active and inactive are the calls of the source. Calls follow the shape of the dose curve; as a rule, active = well fitted curve in the direction sought with a large enough effect; inconclusive = small, poorly fitted or top-dose-only effect, or another doubt; inactive = no such curve, though single readings can be large; an effect the other way counts as inactive or inconclusive.

Columns and labels:
[1] = Quantitative High-Throughput drug screen in 47 multiple myeloma cell lines against the NCATS MIPE library collection: MOLP8_DSMZ cell viability assay (AID 1918977); conditions: MOLP8 myeloma viability, CellTiter-Glo ATP luminescence, 48 h; series mostly up to 45.8 µM; also: nearly all actives have a fitted effect of over 45% in size; also: potency is read from the fitted curve at half-maximal effect
In short: (§1)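 500 cells/well; MIPE 4.0 drugs pin-transferred; 48 h, 37C, 5% CO2. CellTiter-Glo, 5 min RT, luminescence. Controls: DMSO 100%, media 0%.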

[2] = Quantitative High-Throughput drug screen in 47 multiple myeloma cell lines against the NCATS MIPE library collection: NCIH929_DSMZ cell viability assay (AID 1918978); conditions: NCI-H929 myeloma viability, CellTiter-Glo ATP, 48 h; series mostly up to 45.8 µM; also: nearly all actives have a fitted effect of over 35% in size; also: potency is read from the fitted curve at half-maximal effect
In short: as §1

[3] = Quantitative High-Throughput drug screen in 47 multiple myeloma cell lines against the NCATS MIPE library collection: OCIMY1_PLB cell viability assay (AID 1918979); conditions: OCI-MY1 myeloma viability, CellTiter-Glo ATP, 48 h; series mostly up to 45.8 µM; also: nearly all actives have a fitted effect of over 35% in size; also: potency is read from the fitted curve at half-maximal effect;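 as to viability: 100% = DMSO-only wells and 0% = cell-free media-only wells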
In short: as §1

[4] = Quantitative High-Throughput drug screen in 47 multiple myeloma cell lines against the NCATS MIPE library collection: MM1S_ATCC cell viability assay (AID 1918980); conditions: MM1S myeloma viability, CellTiter-Glo ATP luminescence, 48 h; series mostly up to 45.8 µM; also: nearly all actives have a fitted effect of over 45% in size; also: potency is read from the fitted curve at half-maximal effect
In short: as §1

[5] = Quantitative High-Throughput drug screen in 47 multiple myeloma cell lines against the NCATS MIPE library collection: MM1R_ATCC cell viability assay (AID 1918981); conditions: MM1R multiple myeloma cells, CellTiter-Glo viability, 48 h; series mostly up to 45.8 µM; also: nearly all actives have a fitted effect of over 35% in size; also: potency is read from the fitted curve at half-maximal effect
In short: as §1

[6] = Quantitative High-Throughput drug screen in 47 multiple myeloma cell lines against the NCATS MIPE library collection: KMS28PE_JCRB cell viability assay (AID 1918983); conditions: KMS28PE multiple myeloma viability, CellTiter-Glo ATP, 48 h; series mostly up to 45.8 µM; also: nearly all actives have a fitted effect of over 35% in size; also: potency is read from the fitted curve at half-maximal effect
In short: as §1

[7] = Quantitative High-Throughput drug screen in 47 multiple myeloma cell lines against the NCATS MIPE library collection: KMS34_JCRB cell viability assay (AID 1918985); conditions: KMS34 myeloma viability, CellTiter-Glo ATP luminescence, 48 h; series mostly up to 45.8 µM; also: nearly all actives have a fitted effect of over 40% in size; also: potency is read from the fitted curve at half-maximal effect
In short: as §1

[8] = Quantitative High-Throughput drug screen in 47 multiple myeloma cell lines against the NCATS MIPE library collection: OCIMY5_PLB cell viability assay (AID 1918988); conditions: OCI-MY5 myeloma viability, ATP luminescence, 48 h; series mostly up to 45.8 µM; also: nearly all actives have a fitted effect of over 65% in size; also: potency is read from the fitted curve at half-maximal effect
In short: as §1

[9] = Quantitative High-Throughput drug screen in 47 multiple myeloma cell lines against the NCATS MIPE library collection: OPM1_PLB cell viability assay (AID 1918989); conditions: CellTiter-Glo, 48 h; series mostly up to 45.8 µM; also: nearly all actives have a fitted effect of over 40% in size; also: potency is read from the fitted curve at half-maximal effect
In short: as §1

[10] = Quantitative High-Throughput drug screen in 47 multiple myeloma cell lines against the NCATS MIPE library collection: XG6_PLB cell viability assay (AID 1919865); conditions: XG6 myeloma viability, CellTiter-Glo ATP luminescence, 48 h; series mostly up to 45.8 µM; also: nearly all actives have a fitted effect of over 40% in size; also: potency is read from the fitted curve at half-maximal effect
In short: as §1

[11] = Quantitative High-Throughput drug screen in 47 multiple myeloma cell lines against the NCATS MIPE library collection: XG1_PLB cell viability assay (AID 1919866); conditions: CellTiter-Glo ATP, 48 h; series mostly up to 45.8 µM; also: nearly all actives have a fitted effect of over 35% in size; also: potency is read from the fitted curve at half-maximal effect
In short: as §1

[12] = Quantitative High-Throughput drug screen in 47 multiple myeloma cell lines against the NCATS MIPE library collection: KMS26_JCRB cell viability assay (AID 1918975); conditions: KMS26 myeloma cells viability, CellTiter-Glo ATP, 48 h; series mostly up to 45.8 µM; also: nearly all actives have a fitted effect of over 45% in size; also: potency is read from the fitted curve at half-maximal effect
In short: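 qHTS of the MIPE 4.0 collection: 500 myeloma cells/well, 48 h drug exposure at 37C in 5% CO2, then CellTiter-Glo for 5 min at room temperature before luminescence reading.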

[13] = Quantitative High-Throughput drug screen in 47 multiple myeloma cell lines against the NCATS MIPE library collection: LP1_DSMZ cell viability assay (AID 1918982); conditions: LP1 myeloma viability, CellTiter-Glo ATP luminescence, 48 h; series mostly up to 45.8 µM; also: nearly all actives have a fitted effect of over 35% in size; also: potency is read from the fitted curve at half-maximal effect
In short: as §1

[14] = Quantitative High-Throughput drug screen in 47 multiple myeloma cell lines against the NCATS MIPE library collection: SKMM1_PLB cell viability assay (AID 1919863); conditions: SKMM1 myeloma viability, CellTiter-Glo ATP, 48 h; viability: stronger effect = lower value; also: nearly all actives have a fitted effect of over 35% in size; also: potency is read from the fitted curve at half-maximal effect
In short: as §1

[15] = Quantitative High-Throughput drug screen in 47 multiple myeloma cell lines against the NCATS MIPE library collection: U266_ATCC cell viability assay (AID 1919864); conditions: U266 myeloma viability, CellTiter-Glo ATP luminescence, 48 h; series mostly up to 45.8 µM; also: nearly all actives have a fitted effect of over 35% in size; also: potency is read from the fitted curve at half-maximal effect
In short: as §1

[16] = Quantitative High-Throughput drug screen in 47 multiple myeloma cell lines against the NCATS MIPE library collection: OCIMY7_PLB cell viability assay (AID 1918987); conditions: OCI-MY7 myeloma viability, CellTiter-Glo ATP, 48 h; series mostly up to 45.8 µM; also: nearly all actives have a fitted effect of over 65% in size; also: potency is read from the fitted curve at half-maximal effect
In short: as §1

[17] = Quantitative High-Throughput drug screen in 47 multiple myeloma cell lines against the NCATS MIPE library collection: MMM1_PLB cell viability assay (AID 1918976); conditions: MMM1 myeloma cells viability, CellTiter-Glo, 48 h; series mostly up to 45.8 µM
In short: as §1

[18] = Quantitative High-Throughput drug screen in 47 multiple myeloma cell lines against the NCATS MIPE library collection: L363_DSMZ cell viability assay (AID 1918984); conditions: L363 myeloma viability, CellTiter-Glo ATP luminescence, 48 h; series mostly up to 45.8 µM; also: nearly all actives have a fitted effect of over 40% in size
In short: as §1

C[C@@H]1CC(=O)NN=C1c1ccc(NN=C(C#N)C#N)cc1
active: Potency [1] 26.4 µM | Potency [2] 20.9 µM | Potency [3] 23.5 µM | Potency [4] 23.5 µM | Potency [5] 20.9 µM | Potency [6] 23.5 µM | Potency [7] 20.9 µM | Potency [8] 18.7 µM | Potency [9] 18.7 µM | Potency [10] 23.5 µM | Potency [11] 18.7 µM

O=c1[nH]cc(F)c(=O)[nH]1
inactive: Potency [12] | Potency [6] | Potency [8]
active: Potency [4] 14.8 µM | Potency [13] 14.8 µM | Potency [14] 13.2 µM | Potency [15] 3.32 µM | Potency [10] 4.69 µM | Potency [11] 7.43 µM

CN1CCN2c3ccccc3Cc3ccccc3C2C1 (stereo not drawn)
active: Potency [12] 26.4 µM | Potency [3] 16.6 µM | Potency [4] 13.2 µM | Potency [8] 23.5 µM | Potency [9] 16.6 µM | Potency [10] 10.5 µM | Potency [11] 18.7 µM

Clc1ccc2nsnc2c1NC1=NCCN1
inactive: Potency [1] | Potency [2] | Potency [3] | Potency [5] | Potency [6] | Potency [9] | Potency [10] | Potency [11]

CC(C)(C)C(=O)Oc1ccc(S(=O)(=O)Nc2ccccc2C(=O)NCC(=O)O)cc1
inactive: Potency [12] | Potency [3] | Potency [5] | Potency [13] | Potency [6] | Potency [7] | Potency [9] | viability [14] 142%

Cn1ccc2cc3c(cc21)CCN3C(=O)Nc1cccnc1
active: Potency [10] 11.8 µM

O=c1c(O)c(-c2ccc(O)c(O)c2)oc2cc(O)cc(O)c12
inactive: Potency [1] | Potency [6]
active: Potency [2] 7.43 µM | Potency [4] 26.4 µM | Potency [16] 11.8 µM | Potency [9] 20.9 µM | Potency [10] 16.6 µM | Potency [11] 18.7 µM

COc1cc2nc(N3CCN(C(=O)C4COc5ccccc5O4)CC3)nc(N)c2cc1OC (stereo not drawn)
inactive: Potency [1] | Potency [7] | viability [14] 137%
active: Potency [2] 23.5 µM | Potency [13] 11.8 µM | Potency [6] 23.5 µM | Potency [9] 18.7 µM | Potency [10] 20.9 µM | Potency [11] 29.6 µM

NS(=O)(=O)c1cc2c(cc1Cl)NCNS2(=O)=O
active: Potency [17] 16.6 µM | Potency [11] 7.43 µM
inactive: Potency [1] | Potency [2] | Potency [3] | Potency [6] | Potency [18] | Potency [7] | viability [14] 114%

CCCNCC(O)COc1ccccc1C(=O)CCc1ccccc1 (stereo not drawn)
inactive: Potency [1] | Potency [2] | Potency [5] | Potency [6] | Potency [7] | Potency [15] | Potency [10]

OCCN(CCO)c1nc(N2CCCCC2)c2nc(N(CCO)CCO)nc(N3CCCCC3)c2n1
active: Potency [1] 16.6 µM | Potency [4] 20.9 µM | Potency [6] 20.9 µM | Potency [8] 23.5 µM | Potency [15] 23.5 µM | Potency [10] 18.7 µM | Potency [11] 23.5 µM

Cc1cnc(C(=O)NCCc2ccc(S(=O)(=O)NC(=O)NC3CCCCC3)cc2)cn1
inactive: Potency [1] | Potency [2] | Potency [3]
active: Potency [13] 20.9 µM | Potency [11] 20.9 µM

Nc1c2c(nc3ccccc13)CCCC2
inactive: Potency [2] | Potency [3] | Potency [16] | Potency [9] | Potency [10] | Potency [11]
active: Potency [4] 11.8 µM | Potency [6] 14.8 µM | Potency [8] 23.5 µM

C[C@H]1c2cccc(O)c2C(O)=C2C(=O)[C@]3(O)C(O)=C(C(N)=O)C(=O)[C@@H](N(C)C)[C@@H]3[C@@H](O)[C@@H]21
inactive: Potency [13]
active: Potency [12] 23.5 µM | Potency [2] 18.7 µM | Potency [8] 23.5 µM | Potency [10] 18.7 µM | Potency [11] 18.7 µM

Cc1cc(C(C)(C)C)c(O)c(C)c1CC1=NCCN1
inactive: Potency [1] | Potency [2] | Potency [3] | Potency [5] | Potency [13] | Potency [6] | Potency [9] | Potency [15] | Potency [10] | Potency [11]

CC(C)Cc1ccc(C(C)C(=O)O)cc1 (stereo not drawn)
inactive: Potency [1] | Potency [2] | Potency [3] | Potency [4] | Potency [13] | Potency [6] | Potency [7] | Potency [8] | Potency [9] | Potency [11]
active: Potency [10] 6.45 µM

O=C1Cc2cc(CCN3CCN(c4nsc5ccccc45)CC3)c(Cl)cc2N1
active: Potency [2] 23.5 µM | Potency [3] 20.9 µM | Potency [5] 20.9 µM | Potency [7] 20.9 µM | Potency [8] 37.2 µM | Potency [10] 23.5 µM | Potency [11] 23.5 µM

CC(COc1ccccc1)N(CCCl)Cc1ccccc1 (stereo not drawn)
active: Potency [8] 26.4 µM
inactive: Potency [2] | Potency [7] | viability [14] 112% | Potency [15]

CC(C(=O)O)c1cccc(C(=O)c2ccccc2)c1 (stereo not drawn)
active: Potency [2] 13.2 µM | Potency [4] 2.96 µM | Potency [8] 20.9 µM | Potency [10] 13.2 µM | Potency [11] 14.8 µM
inactive: Potency [1] | Potency [3] | Potency [6] | Potency [7] | viability [14] 106% | Potency [15]
